Data on 15 compounds can be found in ChEMBL document CHEMBL1961873, “Compounds: GSK PKIS; Assays: Nanosyn kinase panel” (2012).

For test [1], the target named is Fibroblast growth factor receptor 4 (Homo sapiens) (UniProt P22455). Particulars: at 1 µM.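 Also: reported figure is the averaged percent inhibition of FGFR4, from the GSK PKIS kinase screening panel.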
The target of test [2] is Tyrosine-protein kinase Fgr (Homo sapiens) (UniProt P09769). The conditions noted are these: at 0.1 µM.
Test [3] shares this target. The conditions noted are these: at 1 µM.
In test [4] the target is Vascular endothelial growth factor receptor 1 (Homo sapiens) (UniProt P17948). The conditions noted are these: at 0.1 µM.
Sequence of Vascular endothelial growth factor receptor 1 (Homo sapiens) (P17948 whole entry): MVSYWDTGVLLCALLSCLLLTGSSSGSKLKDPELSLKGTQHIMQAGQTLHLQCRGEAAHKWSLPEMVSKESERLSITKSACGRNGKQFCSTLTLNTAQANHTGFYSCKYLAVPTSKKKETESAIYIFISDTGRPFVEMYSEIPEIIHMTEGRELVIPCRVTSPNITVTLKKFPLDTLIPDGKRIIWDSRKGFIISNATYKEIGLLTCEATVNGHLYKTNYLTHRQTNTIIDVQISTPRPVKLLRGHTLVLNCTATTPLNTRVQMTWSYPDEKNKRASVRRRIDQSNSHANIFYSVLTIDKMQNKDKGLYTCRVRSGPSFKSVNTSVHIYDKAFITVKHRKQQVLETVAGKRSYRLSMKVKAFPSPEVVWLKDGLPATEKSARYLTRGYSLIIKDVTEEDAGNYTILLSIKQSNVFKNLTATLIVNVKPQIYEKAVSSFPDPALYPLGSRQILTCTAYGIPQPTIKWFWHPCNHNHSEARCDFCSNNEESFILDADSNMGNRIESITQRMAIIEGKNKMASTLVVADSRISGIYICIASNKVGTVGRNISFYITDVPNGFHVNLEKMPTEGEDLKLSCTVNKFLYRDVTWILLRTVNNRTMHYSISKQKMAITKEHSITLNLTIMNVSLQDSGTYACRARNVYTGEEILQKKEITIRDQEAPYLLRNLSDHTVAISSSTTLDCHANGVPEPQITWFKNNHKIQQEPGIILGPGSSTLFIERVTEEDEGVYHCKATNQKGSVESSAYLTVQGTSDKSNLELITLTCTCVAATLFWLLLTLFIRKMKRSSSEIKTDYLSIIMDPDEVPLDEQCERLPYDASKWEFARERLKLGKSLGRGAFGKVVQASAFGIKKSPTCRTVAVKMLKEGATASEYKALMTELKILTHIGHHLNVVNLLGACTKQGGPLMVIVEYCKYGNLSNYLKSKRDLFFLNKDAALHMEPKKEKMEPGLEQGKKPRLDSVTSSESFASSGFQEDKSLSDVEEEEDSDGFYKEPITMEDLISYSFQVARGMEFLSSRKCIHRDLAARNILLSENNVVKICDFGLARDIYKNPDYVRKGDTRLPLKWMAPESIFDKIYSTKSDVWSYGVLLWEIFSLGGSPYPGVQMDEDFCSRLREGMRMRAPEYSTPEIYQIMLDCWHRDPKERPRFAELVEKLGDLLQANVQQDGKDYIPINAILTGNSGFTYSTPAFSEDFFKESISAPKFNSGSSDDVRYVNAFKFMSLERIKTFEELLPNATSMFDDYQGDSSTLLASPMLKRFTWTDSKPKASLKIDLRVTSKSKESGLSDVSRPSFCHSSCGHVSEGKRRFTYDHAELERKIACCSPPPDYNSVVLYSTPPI
Test [5] has the same target. The conditions noted are these: at 1 µM.
In test [6] the target is Receptor-type tyrosine-protein kinase FLT3 (Homo sapiens) (UniProt P36888). The conditions noted are these: at 0.1 µM.
For test [7] the target is unchanged. The conditions noted are these: at 1 µM.
Test [8] relates to T1, Receptor-type tyrosine-protein kinase FLT3 (Homo sapiens), P36888 [D835Y].
T1 sequence (whole entry): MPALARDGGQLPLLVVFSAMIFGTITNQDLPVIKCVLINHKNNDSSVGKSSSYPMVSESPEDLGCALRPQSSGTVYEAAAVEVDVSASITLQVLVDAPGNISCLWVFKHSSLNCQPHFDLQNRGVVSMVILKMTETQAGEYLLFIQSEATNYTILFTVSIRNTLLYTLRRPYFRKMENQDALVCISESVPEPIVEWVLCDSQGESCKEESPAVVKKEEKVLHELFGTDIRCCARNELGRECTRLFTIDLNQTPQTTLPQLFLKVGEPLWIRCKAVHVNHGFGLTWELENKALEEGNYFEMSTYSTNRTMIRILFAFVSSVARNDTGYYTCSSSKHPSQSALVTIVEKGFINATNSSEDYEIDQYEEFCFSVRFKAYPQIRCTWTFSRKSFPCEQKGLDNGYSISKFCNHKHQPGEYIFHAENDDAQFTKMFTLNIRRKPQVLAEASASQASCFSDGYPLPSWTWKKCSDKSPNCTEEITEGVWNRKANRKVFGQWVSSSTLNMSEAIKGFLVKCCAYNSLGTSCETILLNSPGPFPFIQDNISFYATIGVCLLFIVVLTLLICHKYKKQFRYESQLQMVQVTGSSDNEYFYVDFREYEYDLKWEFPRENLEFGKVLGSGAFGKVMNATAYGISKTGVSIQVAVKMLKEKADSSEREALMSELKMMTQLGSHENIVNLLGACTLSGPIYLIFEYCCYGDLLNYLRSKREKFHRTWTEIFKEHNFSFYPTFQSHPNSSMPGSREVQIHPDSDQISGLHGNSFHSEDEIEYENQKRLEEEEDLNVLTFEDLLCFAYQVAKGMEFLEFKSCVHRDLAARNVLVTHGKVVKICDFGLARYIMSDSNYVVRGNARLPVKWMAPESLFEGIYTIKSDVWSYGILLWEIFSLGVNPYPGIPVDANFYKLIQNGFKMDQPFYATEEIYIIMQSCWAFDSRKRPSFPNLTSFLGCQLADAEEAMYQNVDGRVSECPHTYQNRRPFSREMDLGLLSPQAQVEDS
The conditions noted are these: at 0.1 µM.

Test [9] has as its target Non-receptor tyrosine-protein kinase TYK2 (Homo sapiens) (UniProt P29597). The conditions noted are these: at 1 µM.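 Also: values are mean percent inhibition of TYK2 kinase.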
Test [10] has as its target T2, Tyrosine-protein kinase receptor TYRO3 (Homo sapiens) (UniProt Q06418).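 Also: reported percentages are averaged inhibition values of TYRO3 kinase activity.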
T2 sequence (whole entry): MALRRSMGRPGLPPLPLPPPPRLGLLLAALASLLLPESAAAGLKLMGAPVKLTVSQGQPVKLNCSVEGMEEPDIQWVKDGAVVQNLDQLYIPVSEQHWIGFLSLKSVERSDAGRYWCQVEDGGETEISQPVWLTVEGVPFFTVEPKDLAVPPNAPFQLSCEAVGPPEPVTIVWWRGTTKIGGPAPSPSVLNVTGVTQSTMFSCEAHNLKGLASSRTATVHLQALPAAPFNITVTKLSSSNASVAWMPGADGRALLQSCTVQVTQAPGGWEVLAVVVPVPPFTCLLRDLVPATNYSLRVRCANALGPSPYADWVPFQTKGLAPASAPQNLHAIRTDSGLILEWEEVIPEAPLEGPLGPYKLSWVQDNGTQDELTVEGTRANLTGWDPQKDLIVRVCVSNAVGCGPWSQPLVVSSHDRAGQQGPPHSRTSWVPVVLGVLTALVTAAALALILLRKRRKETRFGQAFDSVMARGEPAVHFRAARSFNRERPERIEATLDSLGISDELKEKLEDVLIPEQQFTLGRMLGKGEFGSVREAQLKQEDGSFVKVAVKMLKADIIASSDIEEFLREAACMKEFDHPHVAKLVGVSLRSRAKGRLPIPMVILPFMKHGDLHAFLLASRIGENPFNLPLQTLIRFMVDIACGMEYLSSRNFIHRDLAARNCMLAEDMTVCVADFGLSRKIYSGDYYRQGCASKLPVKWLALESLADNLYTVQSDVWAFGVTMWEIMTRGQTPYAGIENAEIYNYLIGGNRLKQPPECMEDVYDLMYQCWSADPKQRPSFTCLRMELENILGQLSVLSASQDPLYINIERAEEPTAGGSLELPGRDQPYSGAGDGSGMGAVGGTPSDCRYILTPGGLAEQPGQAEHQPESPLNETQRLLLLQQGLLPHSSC
Particulars: at 0.1 µM.

One may read the inhibition as the drop in the measured response relative to a control, in per cent.

Several values for one entry are separate records, joined by “and”; a condition that tells them apart may be missing. Identical values can stand only once.

Sequence of Fibroblast growth factor receptor 4 (Homo sapiens) (P22455 22-802 limits assumed): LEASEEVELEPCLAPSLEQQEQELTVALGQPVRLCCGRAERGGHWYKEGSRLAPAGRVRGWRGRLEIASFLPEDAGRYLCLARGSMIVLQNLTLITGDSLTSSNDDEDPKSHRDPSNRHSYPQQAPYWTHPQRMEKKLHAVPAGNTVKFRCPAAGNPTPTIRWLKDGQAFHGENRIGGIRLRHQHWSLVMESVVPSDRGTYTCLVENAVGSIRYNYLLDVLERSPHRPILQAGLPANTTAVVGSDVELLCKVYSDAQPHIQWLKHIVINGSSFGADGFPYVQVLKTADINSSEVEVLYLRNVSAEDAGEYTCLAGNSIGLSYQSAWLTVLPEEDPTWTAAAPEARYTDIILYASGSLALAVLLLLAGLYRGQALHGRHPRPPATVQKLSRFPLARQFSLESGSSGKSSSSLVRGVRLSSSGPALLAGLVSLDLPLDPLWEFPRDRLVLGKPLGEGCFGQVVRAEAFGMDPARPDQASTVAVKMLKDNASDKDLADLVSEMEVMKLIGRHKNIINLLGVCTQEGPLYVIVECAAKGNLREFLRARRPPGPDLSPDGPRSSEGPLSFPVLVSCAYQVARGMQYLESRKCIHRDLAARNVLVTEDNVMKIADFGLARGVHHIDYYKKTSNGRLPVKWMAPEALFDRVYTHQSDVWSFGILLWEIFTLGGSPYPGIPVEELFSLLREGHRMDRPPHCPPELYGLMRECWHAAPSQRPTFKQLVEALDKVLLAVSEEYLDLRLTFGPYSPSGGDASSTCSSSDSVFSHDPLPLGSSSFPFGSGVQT
Sequence of Tyrosine-protein kinase Fgr (Homo sapiens) (P09769 2-529 limits assumed): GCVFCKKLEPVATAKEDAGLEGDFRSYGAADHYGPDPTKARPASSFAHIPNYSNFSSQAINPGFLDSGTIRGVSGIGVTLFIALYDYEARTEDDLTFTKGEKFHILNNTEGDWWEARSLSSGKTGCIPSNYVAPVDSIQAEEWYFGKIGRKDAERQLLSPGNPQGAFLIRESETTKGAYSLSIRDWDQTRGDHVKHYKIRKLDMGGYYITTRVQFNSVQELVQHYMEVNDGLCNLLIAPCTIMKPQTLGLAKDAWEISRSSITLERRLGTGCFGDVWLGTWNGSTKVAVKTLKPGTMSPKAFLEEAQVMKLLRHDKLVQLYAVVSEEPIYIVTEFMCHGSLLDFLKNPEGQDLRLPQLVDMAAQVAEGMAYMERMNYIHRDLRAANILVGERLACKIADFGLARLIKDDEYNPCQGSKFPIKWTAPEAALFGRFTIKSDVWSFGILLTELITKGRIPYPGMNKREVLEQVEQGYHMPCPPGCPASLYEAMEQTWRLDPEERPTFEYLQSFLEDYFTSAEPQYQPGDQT
Sequence of Non-receptor tyrosine-protein kinase TYK2 (Homo sapiens) (P29597 whole entry): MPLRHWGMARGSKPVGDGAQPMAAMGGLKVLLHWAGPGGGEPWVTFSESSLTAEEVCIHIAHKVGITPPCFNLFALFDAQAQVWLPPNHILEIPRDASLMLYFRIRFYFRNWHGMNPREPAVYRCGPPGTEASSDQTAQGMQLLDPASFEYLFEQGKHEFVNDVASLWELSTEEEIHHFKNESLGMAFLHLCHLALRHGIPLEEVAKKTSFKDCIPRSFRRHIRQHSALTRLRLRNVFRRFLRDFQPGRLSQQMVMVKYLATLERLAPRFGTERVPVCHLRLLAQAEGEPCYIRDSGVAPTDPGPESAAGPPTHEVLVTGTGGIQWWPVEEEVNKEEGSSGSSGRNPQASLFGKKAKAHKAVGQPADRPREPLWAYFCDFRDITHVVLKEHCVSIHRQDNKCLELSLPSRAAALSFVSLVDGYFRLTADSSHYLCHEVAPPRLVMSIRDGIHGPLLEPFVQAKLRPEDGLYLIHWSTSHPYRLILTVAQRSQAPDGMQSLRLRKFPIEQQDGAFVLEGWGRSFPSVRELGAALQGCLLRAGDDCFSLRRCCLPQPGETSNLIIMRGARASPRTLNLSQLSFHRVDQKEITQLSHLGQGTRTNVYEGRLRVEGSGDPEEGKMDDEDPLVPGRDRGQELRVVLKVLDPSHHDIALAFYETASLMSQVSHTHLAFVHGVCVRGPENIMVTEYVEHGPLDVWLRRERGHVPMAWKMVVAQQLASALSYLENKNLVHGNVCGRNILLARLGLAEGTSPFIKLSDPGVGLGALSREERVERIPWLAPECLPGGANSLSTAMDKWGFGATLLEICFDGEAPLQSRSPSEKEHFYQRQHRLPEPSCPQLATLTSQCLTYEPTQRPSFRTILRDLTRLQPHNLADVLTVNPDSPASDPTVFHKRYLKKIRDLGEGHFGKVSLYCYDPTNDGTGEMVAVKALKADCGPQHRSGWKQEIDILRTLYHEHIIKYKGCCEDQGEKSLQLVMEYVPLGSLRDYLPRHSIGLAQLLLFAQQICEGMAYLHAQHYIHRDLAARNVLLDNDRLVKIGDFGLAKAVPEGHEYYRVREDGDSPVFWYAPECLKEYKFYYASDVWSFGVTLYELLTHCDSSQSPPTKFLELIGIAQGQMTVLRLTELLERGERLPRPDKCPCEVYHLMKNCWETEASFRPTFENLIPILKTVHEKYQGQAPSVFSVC

For the compound `NS(=O)(=O)c1ccc(N/N=C2\C(=O)Nc3cccc(CCc4ccncc4)c32)cc1`, the inhibition in test [1] came to 1.66%; in test [2] it was 4.48%; in test [3] it was 10.8%; in [4], 5.3%; in [5], 12%; in test [6], 64.3%. Moreover, the inhibition in test [7] is 79.3%; in [8], 50.7%; in test [9], -1.59%; in test [10], 0.03%.

With `Cc1cc(O)cc(C)c1/C=C/c1cncc(C(=O)OC(C)(C)C)c1`, the inhibition in [1] was determined as 2.64%; in [2], 8.01%; in test [3], 34%; in test [4], 2.02%; in test [5] it was 2.37%; in test [6] it was 2.32%. In addition, the inhibition in test [7] was 1.9%; in test [8] it was -1.99%; in test [9], -2.24%; in test [10] it was 3.2%.

Consider `Nc1ncnc2occ(-c3ccc(NC(=O)Nc4cc(C(F)(F)F)ccc4F)cc3)c12`, for which the inhibition is 16.7% and 10% in test [1]; 3.04% and 0.42% in test [2]; 24.4% and 11.4% in [3]; 37.5% and 26.9% in [4]; 84.5% and 74.3% in test [5]; 65.9% and 59.9% in [6]. The inhibition in test [7] is 89.1% and 89.5%; in test [8], 18% and 5.3%; in test [9] it was -7.38% and 0.28%; in [10], 5.11% and -0.01%.

With `CN1CCC(C(=O)Nc2n[nH]c3nc(-c4ccc(O)cc4)c(Br)cc23)CC1`, the inhibition in test [1] was -2.79% and 2.44%; in test [2] it was 4.74% and 1.32%; in test [3] it was 4.79% and 3.79%; in test [4], -0.55% and 2.25%; in [5] it was 1.75% and 2.84%; in [6], 1.75% and 4.1%. The inhibition is 5.59% and 2.93% in test [7]; -2.26% and 1.33% in test [8]; -0.92% and -0.98% in test [9]; 2.21% and 0.67% in test [10].

Consider `CS(=O)(=O)Nc1ccc(-c2cc(-c3ccccc3)cc(C(N)=O)c2N)cc1`, for which the inhibition in [1] was 1.17%; in test [2] it was -1.31%; in test [3], 1.01%; in test [4], 1.22%; in [5], 1.42%; in test [6], 6%. The inhibition is 4.94% in [7], -2.16% in test [8], -2.96% in test [9] and 0.01% in test [10].

On to `CS(=O)(=O)CCNCc1ccc(-c2ccc3ncnc(Nc4ccc(OCc5ccccc5)cc4)c3c2)o1`, for which the inhibition in test [1] is 0.38%; in test [2] it was 5.33%; in [3], 20.1%; in [4], 2.38%; in [5], 2.68%; in test [6], 2.34%. Besides, the inhibition is 6.62% in test [7], -1.19% in [8], -2.79% in test [9] and 3.45% in [10].

On to `CN1CCN(Cc2ccc(-c3cc4ncnc(Nc5ccc(OCc6cccc(F)c6)c(Cl)c5)c4s3)o2)CC1`, for which the inhibition was 0.2% and 1% in [1]; 5.67% and 10.9% in test [2]; 30.3% and 30.1% in [3]; 0.35% and 1.57% in test [4]; 3.76% and 1.58% in test [5]; 3.12% and 0.52% in [6]. The inhibition in test [7] was 1.99% and 2.76%; in test [8], -3.92% and 0.13%; in test [9], -7.87% and -0.75%; in [10] it was 2.09% and 4.83%.

Take `Cc1c2ccc(N(C)c3ccnc(Nc4cccc(S(N)(=O)=O)c4)n3)cc2nn1C`: the inhibition in test [1] was determined as 26.4%; in test [2] it was 26%; in test [3] it was 64.7%; in test [4], 52.8%; in [5], 94%; in test [6] it was 2.48%. Further, the inhibition in test [7] is 15%; in [8], -0.8%; in test [9] it was -3.19%; in test [10], 3.74%.

As to `COc1ccc(-c2nn3ncccc3c2-c2ccnc(Nc3ccc(F)c(F)c3)n2)cc1`, the inhibition worked out at 0.82% in test [1]; 20.4% in [2]; 60.8% in test [3]; 2.48% in test [4]; 6.3% in test [5]; 2.32% in [6]. For the same compound, the inhibition in [7] was 4.16%; in test [8], 4.75%; in [9] it was -1.25%; in test [10], 3.56%.

In the case of `O=C(O[C@H]1CN[C@H](C#Cc2cc3ncnc(Nc4ccc5c(cnn5Cc5ccccc5)c4)c3s2)C1)N1CCOCC1`, the inhibition in test [1] was 0.38%; in test [2], 2.54%; in [3], 11.2%; in [4], -2.71%; in test [5], 0.04%; in [6], -2.76%. For the same compound, the inhibition in [7] is -3.41%; in test [8], -5.14%; in [9], 1.01%; in test [10], -0.42%.

Regarding `COc1cc(Nc2ncc(-c3ccccc3)o2)cc(OC)c1`, the inhibition in [1] was -0.29%; in test [2] it was 5.71%; in test [3], 30.2%; in [4] it was 4.69%; in [5], 18.8%; in test [6], 71.8%. Besides, the inhibition was 90.5% in [7], 5.63% in test [8], -1.72% in test [9] and 2.81% in test [10].

For `CN(c1ccc(NC(=O)NCCN2CCOCC2)cc1)c1ccnc(Nc2ccc(CS(C)(=O)=O)cc2)n1`, the inhibition in [1] was determined as 1.61%; in [2] it was 3.44%; in test [3] it was 11.3%; in test [4] it was 13.6%; in [5], 30.7%; in [6], 56.4%. Moreover, the inhibition in [7] was 83.7%; in [8], 8.58%; in [9], -0.59%; in test [10] it was 3.48%.

As to `Cn1c(-c2nonc2N)nc2cnccc21`, the inhibition in test [1] was 1.93%; in test [2] it was 2.79%; in [3], 3.33%; in test [4], 1.36%; in test [5], 1.68%; in test [6], 4.49%. Further, the inhibition in test [7] was 1.55%; in [8], 1.71%; in test [9], -2.34%; in [10], 1.78%.

As for `COc1cc2c(cc1Nc1nc(Nc3cccc(F)c3C(N)=O)c3cc[nH]c3n1)N(C(=O)CN1CCN(C(C)C)CC1)CC2`, the inhibition in test [1] was 1.15%; in test [2], 0.5%; in test [3] it was 0.3%; in test [4] it was -1.2%; in test [5] it was 1.09%; in [6], 1.14%. Further, the inhibition in test [7] is 0.93%; in test [8], -4.8%; in [9], -1.21%; in [10] it was -0.96%.

As to `CC1=C(C(=O)Nc2ccc3[nH]ncc3c2)C(c2ccc(F)cc2)N=C(c2ccc(C(F)(F)F)nc2)N1` (stereo not given), the inhibition is 4.41% in test [1]; 1.36% in [2]; 7.33% in [3]; 2.08% in [4]; 3.96% in [5]; -0.83% in test [6]. Further, the inhibition in [7] was 4.45%; in test [8], -1.1%; in test [9] it was -2.96%; in test [10], 2.47%.
